Data reported in PubChem BioAssay (NCI).
About 83,000 compounds went through this panel and 20% of them were active in at least one assay; those are over-represented in the sample as a whole.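 Method: cells in 96-well plates; compound added at one concentration; 48 h incubation; percent growth measured; values under 10 scored active.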 Activity calls are given as the source filed them.

How the values were obtained:
Assay in all cases: NCI-60 one-dose screen, 48 h (100 = growth as untreated, 0 = no growth, -100 = all killed)
Details in all cases: 10 µM unless noted
NCI-H23 lung = tested on: NCI-H23 lung
NCI-H226 lung = tested on: NCI-H226 lung
NCI-H322M lung = tested on: NCI-H322M lung
HOP-62 NSCLC = tested on: HOP-62 NSCLC
NCI-H460 lung = tested on: NCI-H460 lung
HOP-92 NSCLC = tested on: HOP-92 NSCLC
NCI-H522 lung = tested on: NCI-H522 lung
A549/ATCC NSCLC = tested on: A549/ATCC NSCLC
786-0 renal = tested on: 786-0 renal
COLO 205 colon = tested on: COLO 205 colon
DU-145 prostate = tested on: DU-145 prostate
K-562 leukemia = tested on: K-562 leukemia
MALME-3M melanoma = tested on: MALME-3M melanoma
MDA-MB-231 breast = tested on: MDA-MB-231 breast
SF-268 CNS = tested on: SF-268 CNS
SF-295 CNS = tested on: SF-295 CNS
SF-539 CNS = tested on: SF-539 CNS
UACC-257 melanoma = tested on: UACC-257 melanoma
M14 melanoma = tested on: M14 melanoma

Measured: growth

CC(C)CCSc1nc(NNC(N)=O)c(C#N)c(-c2ccccc2)n1
inactive: NCI-H23 lung 91.3% | NCI-H226 lung 96.6% | NCI-H322M lung 106% | HOP-62 NSCLC 105% | NCI-H460 lung 112% | HOP-92 NSCLC 86.1% | NCI-H522 lung 97.4% | A549/ATCC NSCLC 106% | 786-0 renal 75.2% | COLO 205 colon 121% | DU-145 prostate 117% | K-562 leukemia 99.2% | MALME-3M melanoma 99.7% | MDA-MB-231 breast 99.6% | SF-268 CNS 101% | SF-295 CNS 96.9% | SF-539 CNS 94.8% | UACC-257 melanoma 102% | M14 melanoma 71.7%

CC1CCN(C(=O)OCc2nc3nc(Cl)nc(N4CCOCC4)c3[nH]2)CC1
inactive: NCI-H322M lung 68% | HOP-62 NSCLC 46.4% | NCI-H460 lung 10.5% | SF-295 CNS 88.3%
active: NCI-H23 lung 8.48% | NCI-H226 lung -73.7% | HOP-92 NSCLC -48.8% | NCI-H522 lung -67.8% | A549/ATCC NSCLC 6.08% | 786-0 renal -79.8% | COLO 205 colon -86.6% | DU-145 prostate -76.7% | K-562 leukemia -16.7% | MALME-3M melanoma -78.9% | MDA-MB-231 breast -60.1% | SF-268 CNS -81.6% | SF-539 CNS -47.1% | UACC-257 melanoma -89.7% | M14 melanoma -50.9%

CC[N+](CC)(CCCC(C)[N+]1(Cc2ccccc2)C(C)=CC=C1C)Cc1ccccc1 (configuration not stated)
inactive: NCI-H23 lung 72.3% | NCI-H226 lung 81.2% | NCI-H322M lung 96.7% | HOP-62 NSCLC 98.1% | NCI-H460 lung 97% | HOP-92 NSCLC 55.3% | NCI-H522 lung 75% | A549/ATCC NSCLC 100% | 786-0 renal 99.5% | COLO 205 colon 67.9% | DU-145 prostate 101% | K-562 leukemia 54.6% | MALME-3M melanoma 87.8% | MDA-MB-231 breast 78.6% | SF-268 CNS 98.9% | SF-295 CNS 97.8% | SF-539 CNS 97.6% | UACC-257 melanoma 84.2% | M14 melanoma 66.5%

NC(=O)C1(N2CCCCC2)CCN(CCCC(=O)c2ccc(F)cc2)CC1
active: NCI-H522 lung -30.2% | DU-145 prostate 5.34% | SF-295 CNS 4.82% | SF-539 CNS -3.17%
inactive: NCI-H23 lung 31.6% | NCI-H226 lung 43.7% | NCI-H322M lung 52.5% | HOP-62 NSCLC 38.3% | NCI-H460 lung 11.9% | HOP-92 NSCLC 92.5% | A549/ATCC NSCLC 79.3% | 786-0 renal 49.8% | COLO 205 colon 13.9% | K-562 leukemia 10.8% | MALME-3M melanoma 57.1% | MDA-MB-231 breast 29.7% | SF-268 CNS 38.4% | UACC-257 melanoma 47.1% | M14 melanoma 44.8%

CC1(C)[C@H](O)CC[C@]2(C)[C@@H]1CC[C@@]13C[C@@H](CC[C@H]12)[C@@](O)(CO)C3
active: 786-0 renal -45% | M14 melanoma -30.7%
inactive: NCI-H23 lung 105% | NCI-H226 lung 99.7% | NCI-H322M lung 113% | HOP-62 NSCLC 103% | NCI-H460 lung 104% | HOP-92 NSCLC 126% | NCI-H522 lung 92.1% | A549/ATCC NSCLC 107% | COLO 205 colon 119% | DU-145 prostate 117% | K-562 leukemia 104% | MALME-3M melanoma 111% | MDA-MB-231 breast 114% | SF-268 CNS 108% | SF-295 CNS 103% | SF-539 CNS 106% | UACC-257 melanoma 107%

COc1ccc(CNC(=O)COc2ccc(/C=N/Nc3nc4ccccc4s3)cc2)cc1
active: NCI-H460 lung -12.6% | HOP-92 NSCLC -24.8% | 786-0 renal -6.47% | DU-145 prostate -49.1%
inactive: NCI-H23 lung 33.9% | NCI-H226 lung 18% | NCI-H322M lung 30.2% | HOP-62 NSCLC 39.3% | NCI-H522 lung 31.1% | A549/ATCC NSCLC 26.5% | COLO 205 colon 64% | K-562 leukemia 34.8% | MALME-3M melanoma 24.1% | MDA-MB-231 breast 10.2% | SF-268 CNS 19.9% | SF-295 CNS 47.4% | SF-539 CNS 21.1% | UACC-257 melanoma 53.8% | M14 melanoma 54%

CCC(C)N(CCNc1cc(OC)cc2cccnc12)CCC(C)C (configuration not stated)
inactive: NCI-H23 lung 71.7% | NCI-H226 lung 88% | NCI-H322M lung 111% | HOP-62 NSCLC 62.4% | NCI-H460 lung 78.3% | HOP-92 NSCLC 87.9% | NCI-H522 lung 50% | A549/ATCC NSCLC 61.6% | 786-0 renal 95.7% | COLO 205 colon 68.3% | DU-145 prostate 95.6% | K-562 leukemia 83.2% | MALME-3M melanoma 121% | MDA-MB-231 breast 84.5% | SF-268 CNS 78.6% | SF-295 CNS 97% | SF-539 CNS 101% | UACC-257 melanoma 87.3% | M14 melanoma 82.4%

O=C(O)CCCCCCCCCCCCCCC(=O)O
inactive: NCI-H23 lung 103% | NCI-H226 lung 85.3% | NCI-H322M lung 100% | HOP-62 NSCLC 99.1% | NCI-H460 lung 110% | HOP-92 NSCLC 85.1% | NCI-H522 lung 89.6% | A549/ATCC NSCLC 90.5% | 786-0 renal 102% | COLO 205 colon 108% | DU-145 prostate 106% | K-562 leukemia 109% | MALME-3M melanoma 101% | MDA-MB-231 breast 98.2% | SF-268 CNS 98.9% | SF-295 CNS 101% | SF-539 CNS 105% | UACC-257 melanoma 95.6% | M14 melanoma 107%
